# About 1,100 (52%) of roughly 2,100 compounds were called active. Another 29% or so got no clear call; they are omitted. Calls follow the shape of the dose curve; as a rule, active = well fitted inhibition curve with a large enough effect; inconclusive = small, poorly fitted or top-dose-only effect; inactive = no such curve, though single readings can be large or run the other way. The set was probably picked from earlier hits. Some of the results follow.
# Biological target: DNA dC->dU-editing enzyme APOBEC-3F (Homo sapiens) (UniProt Q8IUX4)
# Sequence (Q8IUX4 whole entry, looked up): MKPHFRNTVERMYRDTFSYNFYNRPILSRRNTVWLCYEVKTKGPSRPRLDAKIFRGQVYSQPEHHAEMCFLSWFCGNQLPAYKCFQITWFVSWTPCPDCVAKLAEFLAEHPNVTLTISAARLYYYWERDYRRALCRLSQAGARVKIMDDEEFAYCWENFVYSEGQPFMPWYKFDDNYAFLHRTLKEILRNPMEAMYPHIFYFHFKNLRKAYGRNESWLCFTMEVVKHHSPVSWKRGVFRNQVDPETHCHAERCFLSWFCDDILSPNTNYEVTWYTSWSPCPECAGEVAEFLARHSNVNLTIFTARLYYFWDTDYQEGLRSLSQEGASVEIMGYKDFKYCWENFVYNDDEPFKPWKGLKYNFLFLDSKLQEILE
# Assay: qHTS for inhibitors of Vif-A3F interactions: Cherry picks counterscreen; also: nearly all actives have a fitted effect of over 65% in size
# Conditions: HeLa A3F-eYFP/Vif cells, eYFP fluorescence, 24 h; series mostly up to 46.1 µM; activity, negative = inhibitor: at the top concentration
# Summary of the method: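 Rescue of Vif-driven A3F-eYFP degradation read as cellular eYFP fluorescence after 24 h compound exposure (several concentrations) in stable HeLa cells; MG132 (2 mM stock) as positive control.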
# % is scaled to controls: 0 for no effect and ±100 for the full control effect; potency is read from the fitted curve at half-maximal effect.
Compound,Potency,"activity, negative = inhibitor"
N#C/C(=C/c1ccc(N2CCOCC2)o1)C(=O)NC1CCCCC1,18.4 µM (active),–
CCc1ccc(NC(=O)/C(C#N)=C/c2cc3ccc(C)cc3nc2N2CCOCC2)cc1,23.1 µM (active),–
N#CC1=C(N)C(C#N)(C#N)[C@H](c2c(F)cccc2F)[C@H]2CC3(CC=C12)OCCO3,16.4 µM (active),–
O=[N+]([O-])c1cc(Cl)c2cccnc2c1O,–,4.37% (inactive)
Cc1cc(C(=O)N/N=C/c2ccc3c(c2)OCO3)c2ccccc2n1,4.44 µM (active),–
CCOC(=O)C(C)Oc1cccc2c(=O)n(CC(=O)NCc3ccco3)ccc12 (stereo not drawn),3.14 µM (active),–
COc1ccccc1CCC(=O)Nc1ccc2c(c1)c(=O)n(C)n2-c1cccs1,3.14 µM (active),–
Cc1cc(C)nc(NC(=S)Nc2cccc(Cl)c2Cl)c1,–,-15.2% (inactive)
O=C(Nc1ccccc1OC(=O)c1ccccc1)c1ccccc1,15.8 µM (active),–
O=c1[nH]c(CN2CCN(c3ccccc3)CC2)nc2scc(-c3ccccc3)c12,16.4 µM (active),–
CC1(C(=O)NCc2ccccc2)Cc2c(-c3cccc(C(N)=O)c3)ccnc2O1 (stereo not drawn),7.04 µM (active),–
COc1ccccc1NC(=O)C1=C(C)Nc2nc3ccccc3n2C1c1cccs1 (stereo not drawn),1.4 µM (active),–
O=C1N/C(=C\c2ccccc2)c2ccccc21,1.58 µM (active),–
CN(C)S(=O)(=O)c1ccc(N2CCCC2)c(C(=O)N2CCN(S(=O)(=O)c3ccc(F)c(F)c3)CC2)c1,–,7.98% [at 36.9 µM] (inactive)
CCOc1ccc(NC(=O)N2CC=C(c3c[nH]c4ccccc34)CC2)cc1,2.59 µM (active),–
Cc1cc(C)n(-c2nnc3n2N=C(c2c[nH]c4ccccc24)CS3)n1,12.5 µM (active),–
CCN1CCc2nc3sc(C(=O)c4ccccc4)c(N)c3cc2C1,23.1 µM (active),–
CCOC(=O)N1CCN(/C=C(\C#N)c2nc3ccccc3s2)CC1,18.4 µM (active),–
CCCC1=[N+](CC(=O)c2ccc(Br)cc2)CCn2cccc21,–,-9.63% (inactive)
c1ccc2c(c1)nc(N1CCOCC1)c1nnnn12,20.6 µM (active),–
COC(=O)c1c(-c2ccccc2Cl)noc1/C=C/N(C)C,–,10.2% [at 36.9 µM] (inactive)
O=C(O)CSc1cc(NS(=O)(=O)c2cccc([N+](=O)[O-])c2)c2ccccc2c1O,–,-21% [at 36.9 µM] (inactive)
Oc1ccc(/C=N\Nc2nncc(-c3ccccc3)n2)cc1,19.8 µM (active),–
C=CCn1c(SCc2c(C)noc2C)nc2cc(C(=O)O)ccc2c1=O,17.7 µM (active),–

Compound,Potency,"activity, negative = inhibitor"
COc1cccc(C(=O)c2sc3nc(-c4ccccc4)cc(C(F)(F)F)c3c2N)c1,2.06 µM (active),–
N#Cc1c(C(F)(F)F)cc(-c2cccs2)nc1SCC(=O)Nc1cccc(C(F)(F)F)c1,20.6 µM (active),–
Cc1ccccc1-n1c(/C=C/c2c(C)n(C)c3ccccc23)nc2ccccc2c1=O,18.4 µM (active),–
CC1Sc2ccc(C(=O)NCc3ccccn3)cc2NC1=O (stereo not drawn),–,-1.52% (inactive)
CCN(CC(=O)NCc1ccc(F)cc1)C(=O)/C=C/c1ccc(OC)c(S(=O)(=O)NC(C)C)c1,4.98 µM (active),–
COCCN(CCOC)Cc1c(O)ccc2c1O/C(=C\c1ccc(C)o1)C2=O,–,-6.56% (inactive)
CCc1cccc2cc3c(N)c(C(=O)Nc4ccc(S(=O)(=O)N5CCCC5)cc4)sc3nc12,6.27 µM (active),–
Cc1[nH]c2ccccc2c1/C=C/c1cc[n+](C)cc1,6.27 µM (active),–
CCCCN(CCCC)S(=O)(=O)c1ccc(C(=O)Nc2sc3c(c2C(N)=O)CCN(CC)C3)cc1,25.9 µM (active),–
Nc1c(C(=O)Nc2nccs2)sc2nc(-c3cccs3)cc(C(F)(F)F)c12,11.2 µM (active),–
CC(=O)Nc1ccc(Nc2c3c4c(cccc4n(C)c2=O)C(=O)c2ccccc2-3)cc1,–,-11.4% (inactive)
COc1ccc(NC(=O)CN2C(=O)C3(SCC(=O)N3c3ccccc3)c3ccccc32)cc1Cl (stereo not drawn),–,0.792% (inactive)
Cc1c(N=C2N=C(NC(=O)c3cccs3)c3ccccc32)c(=O)n(-c2ccccc2)n1C,14 µM (active),–
N#C/C(=C/c1cccs1)c1ccccn1,15.8 µM (active),–
CCN(CC)c1ccc2cc(-c3nc(-c4cccs4)no3)c(=O)oc2c1,0.291 µM (active),–
Cc1sc2nc(CSCC(=O)Nc3ccccc3C#N)[nH]c(=O)c2c1C,–,-1.56% (inactive)
C=CCN1C=CC(=CC=C(C#N)C#N)C=C1,17.7 µM (active),–
COC(=O)c1cccc(NS(=O)(=O)c2ccc(OC)cc2)c1C,3.53 µM (active),–
COc1ccccc1C1c2ccc3ccccc3c2Oc2ncn(CCN(C)C)c(=N)c21 (stereo not drawn),15.8 µM (active),–
COc1cc(N2CCCC2)c(OC)cc1/C=C1/NC(=S)NC1=O,1.58 µM (active),–
CCOC(=O)N1CCc2c(sc3c2C(=O)NC(c2ccc(N(C)C)cc2)N3)C1 (stereo not drawn),9.2 µM (active),–
CC1CC(C)(C)Nc2ccc(OC(=O)c3ccco3)cc21 (stereo not drawn),18.4 µM (active),–
Cc1ccc(/C(C#N)=C\c2ccc(N3CCOCC3)o2)cc1,15.8 µM (active),–
CCCNc1c(F)c(F)c2c(C)c3ccccc3nc2c1F,15.8 µM (active),–
